Results published in PubChem BioAssay (Tox21).
Several values for one entry are separate records, joined by “and”; a condition that tells them apart may be missing. Equal values may be shown once. Results filed as inconclusive are left out. Some structures have more than one record in an assay (separate samples or runs), and their calls can disagree. Activity calls are given as the source filed them. Unless noted, the call rests on the fitted dose curve; in most records, active means well fitted curve in the direction sought with a large enough effect in the repeat runs; inconclusive means weak or mixed curves; inactive means no such curve, though single readings can be large; an effect the other way counts as inactive or inconclusive.

Assays:
[1] = A CellTox Green Cytotoxicity Assay to monitor cytotoxicity in HEK293 cells - 32 hour (AID 1224881); further: nearly all actives have a fitted effect of over 40% in size; further: potency means the concentration at half of the fitted maximal effect
Summary of the method: (§1)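 Seeding of HEK293 cells together with cytotoxicity dye preceded a 5 h incubation at 37 C/5% CO2. Test compounds in DMSO were then added and fluorescence monitored across 40 h.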

[2] = A CellTox Green Cytotoxicity Assay to monitor cytotoxicity in HepG2 cells - 0 hour (AID 1224882); further: nearly all actives have a fitted effect of over 35% in size; further: potency means the concentration at half of the fitted maximal effect; on Cytotoxicity: on the % scale 0 is the no-effect control and ±100 the full control effect
Summary of the method: (§2)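 Nonlytic assay: viable cells exclude the dye, so fluorescence scales with cell death. HepG2 at 600 cells/well, compounds added after 5 h, signal read across 40 h.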

[3] = A CellTox Green Cytotoxicity Assay to monitor cytotoxicity in HEK293 cells - 8 hour (AID 1224884); further: nearly all actives have a fitted effect of over 35% in size; further: potency means the concentration at half of the fitted maximal effect
Summary of the method: as §1

[4] = qHTS RealTime-Glo MT Cell Viability Assay in HepG2 cells - 16 hour (AID 1224885); further: nearly all actives have a fitted effect of over 50% in size; further: potency means the concentration at half of the fitted maximal effect
Summary of the method: (§3)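 qHTS, HepG2, 600 cells/well, RealTime-Glo (NanoLuc + prosubstrate) added with cells; 5 h preincubation; DMSO compound addition; 37 C; luminescence at 0/8/16/24/32/40 h.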

[5] = qHTS RealTime-Glo MT Cell Viability Assay in HEK293 cells - 8 hour (AID 1224887); further: nearly all actives have a fitted effect of over 50% in size; further: potency means the concentration at half of the fitted maximal effect
Summary of the method: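 Tox21 screen in HEK293 using RealTime-Glo MT chemistry, with cells and reagent co-dispensed. Luminescence proportional to viable cell number was captured at intervals during 40 h compound exposure at 37 C.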

[6] = A CellTox Green Cytotoxicity Assay to monitor cytotoxicity in HEK293 cells - 16 hour (AID 1224888); further: nearly all actives have a fitted effect of over 35% in size; further: potency means the concentration at half of the fitted maximal effect
Summary of the method: as §1

[7] = qHTS RealTime-Glo MT Cell Viability Assay in HepG2 cells - 0 hour (AID 1224889); further: on the % scale 0 is the no-effect control and ±100 the full control effect; nearly all actives have a fitted effect of over 50% in size
Summary of the method: as §3

[8] = A CellTox Green Cytotoxicity Assay to monitor cytotoxicity in HepG2 cells - 8 hour (AID 1224890); further: nearly all actives have a fitted effect of over 45% in size; further: potency means the concentration at half of the fitted maximal effect
Summary of the method: as §2

[9] = qHTS assay to identify small molecule antagonists of the estrogen receptor alpha (ER-alpha) signaling pathway using the BG1 cell line in the presence of 0.1 nM 17-beta-estradiol - cell viability counter screen (AID 1259241); further: on the % scale 0 is the no-effect control and ±100 the full control effect; nearly all actives have a fitted effect of over 40% in size
Summary of the method: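 VM7Luc4E2 cells (endogenous full-length ER-alpha, 4xERE-luciferase), cultured 5 days in charcoal-stripped serum, exposed to compounds with 0.1 nM 17beta-estradiol (final) for 22 hr at 37C. Viability read in same wells as live-cell protease fluorescence after 30 min.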

[10] = qHTS assay to identify small molecule antagonists of the androgen receptor (AR) signaling pathway using the MDA cell line in the presence of 0.5 nM R1881 - cell viability counter screen (AID 1259242); further: nearly all actives have a fitted effect of over 45% in size; further: potency means the concentration at half of the fitted maximal effect
Summary of the method: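 R1881 at 0.5 nM final stimulated MDA-kb2 cells during 16 hr compound treatment at 37C. Cytotoxicity read: CellTiter-Fluor fluorescence after 30 min.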

[11] = biological target: Estrogen receptor (Homo sapiens) (UniProt P03372); test: qHTS assay to identify small molecule antagonists of the estrogen receptor alpha (ER-alpha) signaling pathway using the BG1 cell line in the presence of 0.1 nM 17-beta-estradiol (AID 1259244); further: nearly all actives have a fitted effect of over 50% in size; further: potency means the concentration at half of the fitted maximal effect
Estrogen receptor (Homo sapiens), sequence (P03372 whole entry, looked up): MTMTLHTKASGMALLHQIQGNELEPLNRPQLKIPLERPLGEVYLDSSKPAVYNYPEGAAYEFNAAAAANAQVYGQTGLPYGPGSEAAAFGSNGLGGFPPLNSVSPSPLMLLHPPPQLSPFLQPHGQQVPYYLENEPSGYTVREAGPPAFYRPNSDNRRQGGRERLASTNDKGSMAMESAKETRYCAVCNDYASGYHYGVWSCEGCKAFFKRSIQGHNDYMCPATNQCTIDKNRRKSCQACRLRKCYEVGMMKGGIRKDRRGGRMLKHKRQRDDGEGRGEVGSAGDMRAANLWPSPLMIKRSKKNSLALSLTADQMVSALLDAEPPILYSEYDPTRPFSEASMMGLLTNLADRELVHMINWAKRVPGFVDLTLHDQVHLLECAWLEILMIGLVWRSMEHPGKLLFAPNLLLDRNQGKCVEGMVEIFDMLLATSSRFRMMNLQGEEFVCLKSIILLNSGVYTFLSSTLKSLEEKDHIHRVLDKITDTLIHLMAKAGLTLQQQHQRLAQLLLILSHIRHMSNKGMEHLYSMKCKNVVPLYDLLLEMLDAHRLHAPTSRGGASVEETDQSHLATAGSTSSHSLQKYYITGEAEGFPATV
Summary of the method: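 VM7Luc4E2; 4xERE-luciferase; 0.1 nM E2 final; 22 h co-incubation, 37C; ONE-Glo luminescence after 30 min at room temperature.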

[12] = qHTS assay to identify small molecule phospholipidosis (PLD) inducers (AID 1259344; active means well fitted curve in the direction sought with a large enough effect; an effect the other way counts as inactive or inconclusive; further: on the % scale 0 is the no-effect control and ±100 the full control effect)
Summary of the method: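 Phospholipidosis is scored by imaging LipidTOX-stained pits in HepG2 cells exposed to compound for 24 h at 37 C; pit counts and integrated intensities per well and per cell serve as outputs.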

[13] = qHTS assay to identify small molecule HDAC inhibitors (AID 1259364);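 further: wild-type HCT-116 cells with endogenous class I/II HDAC activity; top concentration of the series differs between compounds; on the % scale 0 is the no-effect control and ±100 the full control effect; nearly all actives have a fitted effect of over 45% in size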
Summary of the method: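 Relative class I and II HDAC activity is taken from the luminogenic signal in HCT-116 cells, with compound exposure 2 hr and reagent development 30 min at room temperature.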

[14] = qHTS assay to identify small molecule HDAC inhibitors - cell viability counter screen (AID 1259365); further: nearly all actives have a fitted effect of over 50% in size; further: potency means the concentration at half of the fitted maximal effect
Summary of the method: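 Wild-type HCT-116 cells, 1,500/well, cultured overnight, then compound-treated 2 h at 37 C. Viability measured as ATP luminescence with CellTiter-Glo after 30 min at room temperature.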

[15] = qHTS assay to identify small molecule agonists of the sonic hedgehog signaling (Shh) pathway - cell viability counter screen (AID 1259366); further: nearly all actives have a fitted effect of over 50% in size; further: potency means the concentration at half of the fitted maximal effect
Summary of the method: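 NIH/3T3-derived Gli1-Luc reporter cells, 2,000 per well, received compound after 4 h and were treated about 23 h at 37C. Viability measured in the same wells by CellTiter-Fluor fluorescence after 1 h.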

[16] = qHTS assay to identify small molecule antagonists of the sonic hedgehog signaling (Shh) pathway - cell viability counter screen (AID 1259367); further: nearly all actives have a fitted effect of over 55% in size; further: potency means the concentration at half of the fitted maximal effect
Summary of the method: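 Cells: 3T3 Gli1-Luc, 2,000/well, 4 hr pre-incubation. Compounds in DMSO, then conditioned medium. Incubation 24 hr, 37C, 5% CO2. CellTiter-Fluor at 23 hr, 1 hr, fluorescence.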

[17] = qHTS assay to identify small molecule agonists of the sonic hedgehog signaling (Shh) pathway (AID 1259368; calls by dose curve;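 further: NIH/3T3-derived 3T3Gli1-Luc cells carrying a stable Gli1-driven firefly luciferase reporter; series mostly up to about 92 µM; on the % scale 0 is the no-effect control and ±100 the full control effect; nearly all actives have a fitted effect of over 15% in size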)
Summary of the method: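 Mouse fibroblast (NIH/3T3) reporter cells with stably integrated Gli1-Luc were treated 24 hr with compound; firefly luciferase luminescence served as the read-out.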

[18] = A CellTox Green Cytotoxicity Assay to monitor cytotoxicity in HepG2 cells - 32 hour (AID 1224883); further: nearly all actives have a fitted effect of over 50% in size; further: potency means the concentration at half of the fitted maximal effect
Summary of the method: as §2

[19] = qHTS RealTime-Glo MT Cell Viability Assay in HEK293 cells - 24 hour (AID 1224886); further: nearly all actives have a fitted effect of over 50% in size; further: potency means the concentration at half of the fitted maximal effect
Summary of the method: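 Assay medium contained NanoLuc luciferase plus cell-permeant prosubstrate, added with HEK293 cells at 600 cells/well. After 5 h at 37 C/5% CO2 compounds were added; plates stayed at 37 C for 40 h with serial luminescence reads.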

[20] = biological target: Androgen receptor (Homo sapiens) (UniProt P10275); test: qHTS assay to identify small molecule antagonists of the androgen receptor (AR) signaling pathway using the MDA cell line in the presence of 0.5 nM R1881 (AID 1259243)
Androgen receptor (Homo sapiens), sequence (P10275 whole entry, looked up): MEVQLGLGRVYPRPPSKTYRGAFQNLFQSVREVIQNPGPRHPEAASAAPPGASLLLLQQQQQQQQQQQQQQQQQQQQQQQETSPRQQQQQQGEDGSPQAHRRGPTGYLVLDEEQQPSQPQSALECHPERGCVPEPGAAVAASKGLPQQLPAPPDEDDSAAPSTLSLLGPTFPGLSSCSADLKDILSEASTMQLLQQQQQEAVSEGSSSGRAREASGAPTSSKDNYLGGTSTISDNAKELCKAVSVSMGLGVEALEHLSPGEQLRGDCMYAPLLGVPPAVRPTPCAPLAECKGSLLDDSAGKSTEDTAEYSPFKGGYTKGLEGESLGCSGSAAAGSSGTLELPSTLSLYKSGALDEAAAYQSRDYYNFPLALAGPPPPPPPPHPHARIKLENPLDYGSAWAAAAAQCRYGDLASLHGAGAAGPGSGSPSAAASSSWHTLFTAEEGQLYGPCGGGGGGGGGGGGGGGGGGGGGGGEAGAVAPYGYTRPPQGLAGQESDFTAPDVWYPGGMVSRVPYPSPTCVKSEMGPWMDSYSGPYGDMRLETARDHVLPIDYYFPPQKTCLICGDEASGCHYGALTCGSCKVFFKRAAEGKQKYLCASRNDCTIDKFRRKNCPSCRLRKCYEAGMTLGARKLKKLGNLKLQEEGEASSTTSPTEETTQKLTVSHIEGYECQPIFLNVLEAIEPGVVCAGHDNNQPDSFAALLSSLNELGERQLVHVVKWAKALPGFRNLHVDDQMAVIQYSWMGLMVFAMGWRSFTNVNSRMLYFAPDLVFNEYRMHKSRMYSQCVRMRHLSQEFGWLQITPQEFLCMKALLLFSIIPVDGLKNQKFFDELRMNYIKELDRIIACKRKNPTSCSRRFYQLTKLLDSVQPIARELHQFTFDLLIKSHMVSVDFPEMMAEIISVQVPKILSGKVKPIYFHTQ
Summary of the method: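 We exposed MDA-kb2 cells to compounds under 0.5 nM R1881 stimulation for 16 hr at 37C and quantified MMTV-driven luciferase by luminescence.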

C#C[C@]1(O)CC[C@H]2[C@@H]3CCC4=CC(=O)CCC4=C3C=C[C@@]21CC
active: Potency [11] 13.3 µM
inactive: Potency [1] | Potency [2] | Potency [3] | Potency [4] | Potency [5] | Potency [6] | outcome [7] | Potency [8] | Potency [9] | Potency [10] | outcome [12] | Potency [13] | Potency [14] | Potency [15] | Potency [16] | Potency [17]

O=P(OCC(Br)CBr)(OCC(Br)CBr)OCC(Br)CBr (centres undefined)
active: Potency [19] 27.9 µM | Potency [5] 24.9 µM | Potency [20] 31 µM and 51.7 µM | Potency [16] 55.2 µM
inactive: Potency [1] | Potency [18] | Potency [3] | Potency [4] | Potency [6] | outcome [7] | Potency [8] | Potency [9] | Potency [10] | Potency [13] | Potency [14]

COc1ccc(C(=O)c2c(C)n(CCN3CCOCC3)c3ccccc23)cc1
active: Potency [2] 0.952 µM | Potency [8] 1.07 µM
inactive: Potency [1] | Potency [3] | Potency [4] | Potency [6] | outcome [7] | Potency [9] | Potency [10] | outcome [12] | Potency [14] | Potency [17]

C[Si](Cn1cncn1)(c1ccc(F)cc1)c1ccc(F)cc1
inactive: Potency [2] | Potency [3] | Potency [4] | Potency [6] | outcome [7] | Potency [8] | Potency [9] | Potency [10] | Potency [13] | Potency [14] | Potency [15] | Potency [16] | Potency [17]
active: Potency [18] 50.6 µM and 49 µM | Potency [19] 25.4 µM and 21.9 µM
inactive and 54.9 µM (active): Potency [1]

CCC(C)(C)c1ccc(O)c(C(C)(C)CC)c1
active: Potency [1] 48.5 µM and 13.8 µM | Potency [18] 30.6 µM | Potency [19] 43.2 µM | Potency [5] 24.3 µM | Potency [10] 67.8 µM
inactive: Potency [2] | outcome [7] | Potency [9] | Potency [11] | Potency [13] | Potency [15] | Potency [16] | Potency [17]
48.5 µM (active) and inactive: Potency [3]

Nc1cc(Cl)cc(C(=O)O)c1Cl
inactive: Potency [1] | Potency [2] | Potency [18] | Potency [3] | Potency [4] | Potency [19] | Potency [6] | outcome [7] | Potency [8] | Potency [9] | Potency [10] | Potency [13] | Potency [14] | Potency [15] | Potency [16] | Potency [17]

C[C@@H]1C[C@@H]([C@H](O)CC2CC(=O)NC(=O)C2)C(=O)[C@@H](C)C1
inactive: Potency [1] | Potency [2] | Potency [18] | Potency [3] | Potency [4] | Potency [6] | outcome [7] | Potency [8] | Potency [9] | Potency [10] | PLD induction [12] 2.68% [at 7.66 µM] | Potency [14] | Potency [17]
active: Potency [19] 434 nM and 245 nM and 169 nM | Potency [15] 2.16 µM | Potency [16] 136 nM and 969 nM

COP(=O)(OC)OC(Br)C(Cl)(Cl)Br (centres undefined)
inactive: Potency [1] | Potency [2] | Potency [18] | Potency [3] | Potency [4] | Potency [6] | outcome [7] | Potency [8] | Potency [9] | Potency [10] | Potency [11] | Potency [13] | Potency [14] | Potency [15] | Potency [16] | Potency [17]
active: Potency [20] 61.2 µM and 61.1 µM

CCCCCCCCCCCC[N+](C)(C)CCOc1ccccc1
54.5 µM (active) and inactive: Potency [11]
inactive: outcome [7] | Potency [9] | outcome [12] | Potency [17]
48.6 µM (active) and inactive: Potency [10]
active: Potency [1] 17.4 µM and 23.9 µM | Potency [18] 13.8 µM and 8.49 µM | Potency [3] 24.6 µM | Potency [4] 43.7 µM and 21.3 µM | Potency [19] 11 µM and 10.7 µM | Potency [5] 43.7 µM and 23.9 µM | Potency [6] 21.9 µM and 23.9 µM | Potency [8] 55 µM and 26.8 µM | Potency [15] 24.3 µM
61.1 µM (active) and inactive: Potency [14]
